Screening results deposited in PubChem by National Center for Advancing Translational Sciences (NCATS).
Compounds with a hit are over-represented: about 21% of the library has one in this group of screens.
TDP1 cell noCPT: qHTS for Inhibitors of human tyrosyl-DNA phosphodiesterase 1 (TDP1): qHTS in cells in absence of CPT | DT40 Tdp1-/- hTDP1 cells, no CPT, ATP luminescence, 48 h | Potency, µM (highest dose often 46.2 µM), for inactives: at the top dose activity change, negative = growth inhibition, usual class: inhibitors | 15% of 420,000 active | AID 686978, 2013; further: potency means the concentration at half of the fitted maximal effect; nearly all actives have a fitted effect of over 55% in size
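Seeded 400 DT40-hTDP1 cells/well (vehicle DMSO, no 20 nM CPT); pinned compounds; ≥48 hr at 37 °C; CellTiter-Glo luminescence as viability measure.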
VP16 counter: inhibits Gal4-VP16 luciferase reporter, ROR gamma counter-screen; Potency, µM (titrated, usually from 53.6 µM), without a hit: at the highest dose activity, negative = inhibition, actives largely listed as inhibitors; AID 2546; Drosophila S2 Gal4-VP16 UAS-luciferase, luminescence, 20 h; 3.5% of 310,000 active;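 further: Gal4-VP16 expression switched on by copper sulfate through the metallothionein promoter; potency means the concentration at half of the fitted maximal effect; nearly all actives have a fitted effect of over 50% in size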
ELG1 DNA repair: blocks ELG1-dependent DNA repair in HEK293T cells | HEK293T ELG1-luciferase reporter, luminescence, 16 h; DNA damage induced by 5-fluorouridine | Potency, µM (titrated, usually from 46.1 µM), without a hit: at the highest dose activity change, negative = inhibition, usual class: inhibitors | 2.3% of 330,000 active | AID 504467; further: potency means the concentration at half of the fitted maximal effect; nearly all actives have a fitted effect of over 55% in size
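In this reporter screen, reduction of luminescence relative to DMSO vehicle indicated activity. Compounds and 5-fluorouridine were added together to 2,000 cells per well, incubated for 16 hr at 37 °C, then developed with ONE-Glo.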
DT40 TDP1 CPT: growth inhibition of DT40 Tdp1-/-;hTDP1 cells with camptothecin (screen for TDP1 inhibitors); chicken DT40 Tdp1-/-;hTDP1 cells + 20 nM CPT, ATP luminescence, 48 h; Potency, µM (highest dose often 46.2 µM), inactives show top-dose activity change, negative = growth inhibition, most hits filed as inhibitors; 12% of 420,000 active; AID 686979; further: potency means the concentration at half of the fitted maximal effect; nearly all actives have a fitted effect of over 55% in size
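Chicken DT40 Tdp1-/- cells complemented with human TDP1, 400 cells/well, exposed to compounds plus 20 nM camptothecin for at least 48 h at 37 C; viability read as ATP content by CellTiter-Glo luminescence.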
RORgamma inh: blocks mouse ROR gamma transcriptional activity; P51450; Drosophila S2 Gal4-RORgamma UAS-luciferase reporter, 20 h; Potency, µM (top dose mostly 53.6 µM), for the others: at the top dose activity change, negative = inhibition, most hits filed as inhibitors; 5.4% of 310,000 active; further: potency means the concentration at half of the fitted maximal effect; nearly all actives have a fitted effect of over 60% in size
Target sequence (P51450 whole entry, looked up, the tested form may be a part): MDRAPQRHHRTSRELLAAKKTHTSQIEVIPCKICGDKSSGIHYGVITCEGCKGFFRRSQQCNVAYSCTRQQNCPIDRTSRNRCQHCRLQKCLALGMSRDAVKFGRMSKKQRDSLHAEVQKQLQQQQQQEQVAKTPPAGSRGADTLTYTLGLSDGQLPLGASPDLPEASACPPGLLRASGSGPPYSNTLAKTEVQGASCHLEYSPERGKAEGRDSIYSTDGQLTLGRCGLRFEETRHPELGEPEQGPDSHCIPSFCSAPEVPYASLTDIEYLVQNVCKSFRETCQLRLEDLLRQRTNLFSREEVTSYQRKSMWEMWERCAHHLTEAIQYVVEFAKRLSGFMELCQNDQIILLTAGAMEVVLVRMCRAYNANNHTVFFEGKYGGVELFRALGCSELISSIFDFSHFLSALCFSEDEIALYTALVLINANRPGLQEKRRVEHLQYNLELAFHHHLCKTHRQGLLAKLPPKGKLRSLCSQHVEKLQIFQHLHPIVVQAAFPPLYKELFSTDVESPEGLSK
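Drosophila S2 cells stably expressing Gal4-DBD/mouse RORγ fusion under metallothionein promoter plus UAS-luciferase; compound 1 h, then 700 uM CuSO4 induction for 20 h at ambient temperature; inhibition read as reduced luminescence.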
IL-1B inflam inh: blocks inflammasome-driven IL-1 beta release. THP-1 LPS/ATP IL-1B secretion, AlphaLISA, 16 h; active compounds read low. 4.7% of 360,000 active. activity change, % at 57.5 µM; in the data active means activity change below about -50%; inconclusive means mostly about -30% to -49%
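Secreted IL-1B measured by AlphaLISA bead assay after 16 h compound exposure of THP-1 cells; compounds (final up to 57.5 uM) added 1 h before LPS (250 ng/mL) and ATP (1.25 mM) stimulation; lower signal means less secretion.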
An asterisk follows results filed as active. Unless noted, the call rests on the fitted dose curve; in most records, active means well fitted curve in the direction sought with a large enough effect; inconclusive means small, poorly fitted or top-dose-only effect, or another doubt; inactive means no such curve, though single readings can be large; an effect the other way counts as inactive or inconclusive. On the % scale 0 is the no-effect control and ±100 the full control effect.

CCOC(=O)C1=C(C)N(CCO)C(=O)NC1c1ccccc1 (stereo unspecified) was read as TDP1 cell noCPT 0.2%, VP16 counter -0.7%, ELG1 DNA repair 0.0%, DT40 TDP1 CPT inconclusive, RORgamma inh 2.5% and IL-1B inflam inh -0.6.
Cc1ccc2c(c1)C=CC(C)N2C(=O)c1ccccc1 (stereo unspecified) was read as TDP1 cell noCPT 16.4µM*, VP16 counter -3.6%, ELG1 DNA repair 1.4%, DT40 TDP1 CPT inconclusive, RORgamma inh 9.2% and IL-1B inflam inh 40.6.
For CCOC(=O)CN1NC2(CCCCC2)NC1=S the results were TDP1 cell noCPT 6.3%, VP16 counter inconclusive, ELG1 DNA repair 11.7%, DT40 TDP1 CPT -2.7%, RORgamma inh 15.8µM* and IL-1B inflam inh 10.2.
For N#CCCCC1(CCCC#N)OCCO1 the results were TDP1 cell noCPT -7.8%, DT40 TDP1 CPT 4.6% and IL-1B inflam inh 11.9.
`O=C(C[C@@H]1C/C=C\C[C@@H](Cc2ccc(F)cc2)C(=O)OC[C@@H](Cc2c[nH]c3ccccc23)NC1=O)NCCO` gave TDP1 cell noCPT inconclusive, ELG1 DNA repair -11.9%, DT40 TDP1 CPT inconclusive and IL-1B inflam inh 19.1.
Screening N#CC(C#N)=C1C=C2C=C(N3CCCCC3)CCC2CC1 (stereo unspecified) returned TDP1 cell noCPT 20.6µM*, VP16 counter -0.6%, ELG1 DNA repair inconclusive, DT40 TDP1 CPT 25.9µM*, RORgamma inh 30.2% and IL-1B inflam inh -6.4.
`CCOc1ccccc1-c1noc(CSc2nnc(-c3ccncc3)n2-c2ccc(F)cc2)n1` gave TDP1 cell noCPT 16.4µM* and DT40 TDP1 CPT -77.4%.
Screening CC(C)Cn1c2c(c(O)c(C(=O)Nc3ccc(F)cc3)c1=O)CCCC2 returned TDP1 cell noCPT -25.5%, VP16 counter -11.5%, ELG1 DNA repair -3.7%, DT40 TDP1 CPT inconclusive, RORgamma inh 4.8% and IL-1B inflam inh 38.3.
Screening CCNc1nc(CN2CCCCC2)nc2scc(-c3ccccc3)c12 returned TDP1 cell noCPT 16.4µM*, VP16 counter inconclusive, ELG1 DNA repair -5.7%, DT40 TDP1 CPT 11.6µM*, RORgamma inh 15.8µM* and IL-1B inflam inh -90.8*.
For O=C(Nc1ncc(Cc2cccc([N+](=O)[O-])c2)s1)c1ccco1 the results were TDP1 cell noCPT inconclusive, VP16 counter inconclusive, ELG1 DNA repair 5.9%, DT40 TDP1 CPT -12.9%, RORgamma inh inconclusive and IL-1B inflam inh 10.4.
CCn1c(/C=C/c2ccc(O)c(O)c2)nc2ccccc2c1=O was read as TDP1 cell noCPT 6.51µM*, VP16 counter -9.2%, ELG1 DNA repair -17.6%, DT40 TDP1 CPT inconclusive, RORgamma inh 14.5% and IL-1B inflam inh -18.6.
Screening COCCNC(=S)Nc1ccc(Cl)c(Cl)c1 returned TDP1 cell noCPT -3.7%, VP16 counter inconclusive, ELG1 DNA repair -2.8%, DT40 TDP1 CPT 9.1%, RORgamma inh 10µM* and IL-1B inflam inh -11.8.
For CCOC(=O)c1ccc(CN(Cc2ccc(F)cc2)S(=O)(=O)c2cc(C(=O)Nc3ccccc3CC)ccc2F)cc1 the results were TDP1 cell noCPT -13.5% and DT40 TDP1 CPT inconclusive.
`CCc1ccccc1O` gave VP16 counter 7.0% and RORgamma inh 34.8%.
